Inconclusive results are not listed. Where a call stands in place of a potency, no number is given. The source made the active and inactive calls. Unless noted, calls come from the whole dose curve; as a rule, active = well fitted curve in the direction sought with a large enough effect; inconclusive = small, poorly fitted or top-dose-only effect, or another doubt; inactive = no such curve, though single readings can be large; an effect the other way counts as inactive or inconclusive.
Legend:
[1] = target: Mitogen-activated protein kinase 10 (Mus musculus) (UniProt Q61831); assay: JNK3 AlphaScreen Assay (AID 530; active = well fitted curve in either direction with a large enough effect, not every such curve was filed as active;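 note: kinase came from lysate of stimulated human HepG2 cells; signal reports phosphorylation of biotinylated GST-cJun 1-79 at Ser73 with 10 µM ATP; series mostly up to about 57 µM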)
Method in brief: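 Biotinylated GST-cJun(1-79) served as substrate for JNK3 in HepG2 lysates stimulated with IL-1beta and TNF-alpha. ATP was 10 uM final, pH 7.6. Ser73 phosphorylation was quantified by AlphaScreen (680 nm excitation).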

[2] = target: Cytochrome P450 3A4 (Homo sapiens) (UniProt P08684); assay: qHTS Assay for Inhibitors and Substrates of Cytochrome P450 3A4 (AID 884); note: nearly all actives have a fitted effect of over 50% in size; note: potency is the fitted concentration of half-maximal effect
Method in brief: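 Luminescent readout of luciferin produced by CYP3A4 (20 nM) dealkylation of Luciferin-PPXE, 25 uM (its KM). NADPH-driven reaction ran 60 min at RT after 10 min compound preincubation; data scaled to 57 uM ketoconazole as 100% inhibition.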

[3] = target: Calcium and integrin-binding protein 1 (Homo sapiens) (UniProt Q99828); assay: Primary qHTS for Identification of Calcium Integrin Binding Protein 1 (CIB1) Competitor (AID 1508620);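 note: GST tagged CIB1 binding a fluorescein labelled alphaIIb integrin peptide tracer; top concentration of the series differs between compounds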
Method in brief: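 Fluorescence polarization competition: CIB1-GST (1 uM final) preincubated with compound 15 min at room temperature, then FITC-labeled alphaIIb peptide (100 nM final) added for another 15 min. Polarization read at Ex 480/Em 540.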

[4] = target: Cytochrome P450 3A4 (Homo sapiens) (UniProt P08684); assay: qHTS Assay for Activators of Cytochrome P450 3A4 (AID 885); note: nearly all actives have a fitted effect of over 65% in size
Method in brief: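 Luminescent readout of luciferin formed from 25 uM Luciferin-PPXE (KM level) by 20 nM CYP3A4 in 200 mM KPO4, with 60 min NADPH-driven reaction at room temperature after 10 min compound exposure. Ketoconazole (57 uM) defined 100% inhibition.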

Chain of Cytochrome P450 3A4 (Homo sapiens) (P08684 whole entry, looked up): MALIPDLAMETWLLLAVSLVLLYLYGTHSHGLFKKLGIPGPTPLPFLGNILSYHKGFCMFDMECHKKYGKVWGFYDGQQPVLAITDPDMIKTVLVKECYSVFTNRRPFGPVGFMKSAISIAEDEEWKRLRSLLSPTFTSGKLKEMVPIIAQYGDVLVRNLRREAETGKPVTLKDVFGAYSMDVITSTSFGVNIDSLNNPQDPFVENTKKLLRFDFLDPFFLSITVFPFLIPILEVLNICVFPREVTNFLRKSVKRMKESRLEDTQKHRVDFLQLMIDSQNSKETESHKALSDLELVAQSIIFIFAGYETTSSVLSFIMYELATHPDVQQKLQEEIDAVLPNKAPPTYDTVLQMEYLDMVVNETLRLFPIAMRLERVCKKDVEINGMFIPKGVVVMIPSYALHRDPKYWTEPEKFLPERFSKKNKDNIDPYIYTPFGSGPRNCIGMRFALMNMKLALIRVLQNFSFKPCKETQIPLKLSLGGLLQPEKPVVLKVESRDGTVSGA
Chain of Calcium and integrin-binding protein 1 (Homo sapiens) (Q99828 whole entry, looked up): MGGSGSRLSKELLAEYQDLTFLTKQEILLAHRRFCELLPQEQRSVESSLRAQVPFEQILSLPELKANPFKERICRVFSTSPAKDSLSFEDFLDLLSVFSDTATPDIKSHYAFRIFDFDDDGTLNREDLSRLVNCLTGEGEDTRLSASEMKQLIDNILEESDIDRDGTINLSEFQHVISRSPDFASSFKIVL

Row | Structure (SMILES) | outcome [1] | Potency [2] | Potency [3] | Potency [4]
1 | CCCn1c(-c2ccc(F)cc2)nc2c(NC3CCN(Cc4ccccc4)CC3)nc(C)nc21 | inactive | inactive | inactive | –
2 | CCN(CC)CCCC(C)n1c(-c2ccccc2)nc2c(NCCO)nc(C)nc21 (stereo not given) | inactive | inactive | inactive | –
3 | COCCNc1nc(C)nc2c1nc(-c1ccccc1)n2CCN(C)C | inactive | inactive | inactive | –
4 | Cc1nc(N2CCOCC2)c2nc(-c3ccccc3)n(CCN(C)C)c2n1 | inactive | inactive | inactive | –
5 | CCN(CC)CCCCn1c(-c2ccccc2)nc2c(NCCOC)nc(C)nc21 | inactive | inactive | inactive | –
6 | CCCn1c(C)nc2c(N3CCN(C)CC3)nc(C)nc21 | inactive | inactive | inactive | –
7 | CCCn1c(C)nc2c(NCC(C)(C)CN(C)C)nc(C)nc21 | inactive | inactive | inactive | –
8 | CCN1CCCC1Cn1c(-c2ccccc2)nc2c(NCCOC)nc(C)nc21 (stereo not given) | inactive | 20 µM (active) | inactive | inactive
9 | CCCn1c(C)nc2c(N3CCC(N(C)C)C3)nc(C)nc21 (stereo not given) | inactive | inactive | inactive | –
10 | CCCn1c(-c2ccc(F)cc2)nc2c(N3CCN(Cc4nc(OC)cc(OC)n4)CC3)nc(C)nc21 | inactive | 3.98 µM (active) | inactive | inactive
11 | CCCn1c(C)nc2c(NCCCCN(C)C)nc(C)nc21 | inactive | inactive | inactive | –
12 | CCCn1c(C)nc2c(NCCN(C)C)nc(C)nc21 | inactive | inactive | inactive | –
13 | Cc1nc(NCCO)c2nc(-c3ccccc3)n(CC3CCN(C)CC3)c2n1 | inactive | inactive | inactive | –
14 | CCCn1c(C)nc2c(NC3CCN(Cc4ccccc4)CC3)nc(C)nc21 | inactive | inactive | inactive | –
15 | CCCn1c(-c2ccc(F)cc2)nc2c(NCCN(C)C)nc(C)nc21 | inactive | inactive | inactive | –
16 | CCCn1c(-c2ccc(F)cc2)nc2c(NCCN3CCCC3)nc(C)nc21 | inactive | inactive | inactive | –

Row | Structure (SMILES) | outcome [1] | Potency [2] | Potency [3] | Potency [4]
17 | Cc1nc(NCc2ccccc2)c2nc(-c3ccccc3)n(CCCN3CCOCC3)c2n1 | inactive | 3.98 µM (active) | inactive | inactive
18 | CCN(CC)CCCn1c(-c2ccccc2)nc2c(NCCOC)nc(C)nc21 | inactive | inactive | inactive | –
19 | CCCn1c(C)nc2c(NCCCN3CCCCC3C)nc(C)nc21 (stereo not given) | inactive | inactive | inactive | –
20 | CCN(CC)CCn1c(-c2ccccc2)nc2c(N3CCOCC3)nc(C)nc21 | inactive | inactive | inactive | –
21 | CCCn1c(C)nc2c(N(CCN(CC)CC)CCN(CC)CC)nc(C)nc21 | inactive | inactive | inactive | –
22 | Cc1nc(N2CCOCC2)c2nc(-c3ccccc3)n(CC3CCN(C)CC3)c2n1 | inactive | inactive | inactive | –
23 | CCCn1c(C)nc2c(N3CCC(N4CCN(C)CC4)CC3)nc(C)nc21 | inactive | inactive | inactive | –
24 | CCCn1c(C)nc2c(NCC3CCCN3CC)nc(C)nc21 (stereo not given) | inactive | inactive | inactive | –
25 | CCCn1c(C)nc2c(NCCOC)nc(C)nc21 | inactive | inactive | inactive | –
26 | CCN(CC)CCCCn1c(-c2ccccc2)nc2c(Nc3ccccc3)nc(C)nc21 | inactive | inactive | inactive | –
27 | CCN(CC)CCCC(C)n1c(-c2ccccc2)nc2c(N(CCOC)CCOC)nc(C)nc21 (stereo not given) | inactive | 10 µM (active) | inactive | inactive
28 | Cc1nc(NC2CCCCC2)c2nc(-c3ccccc3)n(C(C)CN(C)C)c2n1 (stereo not given) | inactive | 12.6 µM (active) | inactive | –
29 | Cc1nc(NCCO)c2nc(-c3ccccc3)n(CCCN(C)C)c2n1 | inactive | inactive | inactive | –
30 | Cc1nc(N2CCOCC2)c2nc(-c3ccccc3)n(CCCN(C)C)c2n1 | inactive | inactive | inactive | –
31 | CCCn1c(C)nc2c(NCCN(C(C)C)C(C)C)nc(C)nc21 | inactive | inactive | inactive | –
32 | CCCn1c(C)nc2c(NCCCCN3CCCC3)nc(C)nc21 | inactive | inactive | inactive | –

From PubChem BioAssay (NCATS)
